From ChEMBL document CHEMBL3988442, “University of Dundee, Small-Polar-MMV Screening Library” (2021) come the findings set out here.

Each structure is given as a SMILES string. In all, about 48,000 compounds went through this assay and about 13,000 (27%) showed an effect of 50% or more. The list shows a part of the results.

The test concerns Wolbachia pipientis. The experiment in a line: Anti-Wolbachia Cell-Based Screen. The following applies: 5 µM. The class given is functional. Further details: scale not given: in the data most compounds retested in dose-response had high values.
`COc1ccc2nc(C[C@@H]3C[C@@H](C(C)C)[C@H](CN)C=C3C)[nH]c2n1`: the “Percent Effect” value came out at 16.51%.

Consider `COCCn1cc(-c2cc(C(=O)N3CCCC3)c3ccccn23)nc1C`, for which the “Percent Effect” value worked out at -3.651%.

For `CC(=O)N1CCC(n2nccc2-c2cnc(N3CCCC3)nc2)CC1`, the “Percent Effect” value worked out at 98.34%.

In the case of `CCCC(=O)NCC(=O)NC(c1ccc(Cl)cc1)C(F)(F)F` (configuration not stated), the “Percent Effect” value is listed as -4.192%. On to `O=C(c1cc2c([nH]c1=O)CCC2)N1CCCC1c1cccnc1` (configuration not stated), for which the “Percent Effect” value came out at -4.003%. Consider `CC(C)N(C)CC(=O)N1CCCC(n2ccnc2)C1` (configuration not stated), for which the “Percent Effect” value is on record as -10.62%. In the case of `Cc1cccc(S(=O)(=O)N2C[C@H]3C[C@H](C(=O)N(C)C)[C@@H](C2)O3)c1`, the “Percent Effect” value is given as -13.43%. Under `Cc1ccc(C(NC(=O)CN2CCc3cncnc3C2)C2CC2)cc1` (configuration not stated) stands 0.6852%; under `Cc1ncccc1CNCC1CCN(CC(O)c2ccccc2)CC1` (configuration not stated), 6.479%. With `COc1ccc(CN2CC[C@@H]3[C@H]2CCC(=O)N3c2cnn(C)c2)cc1.O=C(O)C(F)(F)F`, the “Percent Effect” value was determined as 83.34%. With `CCn1ccnc1CN1CCN(C(C)C(=O)N2CCCC2)CC1` (configuration not stated), the “Percent Effect” value is 111.2%. Under `Cc1ccc(C(=O)NC(CN2CCCC2)c2ccccc2)c(=O)[nH]1` (configuration not stated) stands -7.426%. On to `Cc1ccccc1C(C(=O)N(C)CCc1cnn(C)c1)N(C)C` (configuration not stated), for which the “Percent Effect” value is given as -25.6%. On to `CCc1csc(C2CCCN(C(=O)c3ccc4c(c3)OCO4)C2)n1` (configuration not stated), for which the “Percent Effect” value came to -10.1%. With `CCN(CC)S(=O)(=O)NCc1ccc(-c2ccc(C(N)=O)c(C)n2)cc1`, the “Percent Effect” value is 82.68%.

Consider `CCNc1cc(N2CCN(C(=O)c3ccc(OC)cc3)CC2)nc(C)n1`, for which the “Percent Effect” value was 4.812%.

Consider `CC[C@@]1(O)CCN(Cc2cc(C3CCCCC3)no2)C[C@H]1O`, for which the “Percent Effect” value is 5.851%. For the compound `COc1ccc(/C=C/CN2CCN(c3nccnc3C)CC2)cc1`, the “Percent Effect” value is listed as 1.299%.

Take `CC(=O)Nc1cccc2c1ccn2CC(=O)Nc1n[nH]c(CC(C)C)n1`: the “Percent Effect” value turned out to be 102.1%. With `Cn1ncc2c(NCC3CCS(=O)(=O)C3)nc(-c3ccncc3)nc21` (configuration not stated), the “Percent Effect” value came out at 10.96%.

As for `COC(=O)c1sccc1S(=O)(=O)NCCC(O)c1ccco1` (configuration not stated), the “Percent Effect” value is reported as -8.026%. As for `CC1=Nc2c(c(=O)[nH]n2C(C)C)C(c2ccccc2)S1` (configuration not stated), the “Percent Effect” value is listed as 3.045%. Under `Cn1cnnc1CN1CCC2(CCC(=O)N(Cc3ccccn3)C2)CC1` stands -8.652%; under `Cc1noc(C)c1CNC(=O)Nc1ccc(N2CCOC2=O)cc1`, 99.13%. In the case of `CCOC(=O)NC1CCCN(c2cncc(Br)c2)C1` (configuration not stated), the “Percent Effect” value is reported as -1.321%. With `CC(Cn1cccn1)NC(=O)Nc1cccnc1` (configuration not stated), the “Percent Effect” value is given as -4.722%.

As to `COc1cc(C(=O)NS(=O)(=O)c2cccc(C#N)c2)cc(OC)c1Br`, the “Percent Effect” value is reported as 100.1%. `Cn1cc(C2CC(=O)NC23CCN(Cc2nccs2)CC3)cn1` (configuration not stated): the “Percent Effect” value is recorded as 86.17%. As for `CCN1Cc2c(C(=O)NC(C)C(C)C)ncn2-c2ccccc2S1(=O)=O` (configuration not stated), the “Percent Effect” value was 6.168%.

For `COC(=O)C1CN(CC(=O)Nc2cc(F)ccc2F)c2ccccc21` (configuration not stated), the “Percent Effect” value is on record as 6.543%.

On to `Fc1cccc(-c2nc(CN3CCCCC3Cn3cncn3)co2)c1` (configuration not stated), for which the “Percent Effect” value is given as -6.024%. As for `CCN(CC(=O)NC)S(=O)(=O)N1CCCCCC1`, the “Percent Effect” value is -4.569%. On to `CCn1nc(C(C)C)cc1C(=O)N1CC(OCc2ccccc2F)C1`, for which the “Percent Effect” value is given as -12.74%. `Cc1ccc2c(n1)N(Cc1cccnc1)CCN(C(=O)C1CC=CC1)C2`: the “Percent Effect” value is listed as 112.8%. Under `CCc1nc(CN2CCCN(C(=O)COCC3CC3)CC2)cs1` stands -1.235%; under `COCc1cccc(C(=O)N2CCN(C3=NCC(C)(C)S3)CC2)c1`, 0.6755%.

`COCCN(Cc1ccoc1)C(=O)c1c(F)cccc1Cl`: the “Percent Effect” value was -1.026%. Take `O=C(c1ccco1)N1C(CN2CCOCC2)[C@]2(O)CC[C@H]1CC2` (some centres not stated): the “Percent Effect” value is 107%. For the compound `Cn1cnc2c1CCN(Cc1nc(-c3ccco3)no1)C2`, the “Percent Effect” value was -0.7314%. For `Cc1cc(CNC2(CO)CCOCC2)ccc1Br`, the “Percent Effect” value came to -0.9175%. On to `CCN(Cc1nc2c(cnn2C)c(=O)[nH]1)Cc1ccccc1Cl`, for which the “Percent Effect” value was 128.5%. Regarding `CCN1CCN(C(=O)NC(C)c2noc(-c3ccccc3)n2)CC1` (configuration not stated), the “Percent Effect” value is given as 0.3597%.

Consider `Cn1cc(-c2nc(C(=O)N3CCCC3Cn3cccn3)cs2)cn1` (configuration not stated), for which the “Percent Effect” value turned out to be 119.5%.

Turning to `CC(C)N(C)S(=O)(=O)N1CCCC1C(=O)N1CCSCC1` (configuration not stated), the “Percent Effect” value was determined as -16.03%. On to `Cc1ccccc1-c1noc(C2CC(C(C)C)=NO2)n1` (configuration not stated), for which the “Percent Effect” value is on record as 10.38%.

For the compound `CCC(Nc1nccc(C2CCCC2)n1)c1ccccn1` (configuration not stated), the “Percent Effect” value is 15.43%. For the compound `CN(CCCNC(=O)c1cccc(OCC(N)=O)c1)CC(F)(F)F`, the “Percent Effect” value is on record as 0.5585%.
